From PubChem
TexasRed fluor – Total Fluorescence Counterscreen for Inhibitors of the Interaction of Thyroid Hormone Receptor and Steroid Receptor Coregulator 2 | TRb/SRC2 Texas Red total fluorescence interference | Potency, µM (series often up to 106 µM), without a hit: top-dose fluorescence change, negative = quenching | hit rate 0.29% among 280,000; active = well fitted curve in either direction with a large enough effect; inconclusive = small, poorly fitted or top-dose-only effect; also: potency is read from the fitted curve at half-maximal effect; % is scaled to controls: 0 for no effect and ±100 for the full control effect
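Flags fluorescent or light-absorbing compounds by total fluorescence, S + 2P, at 555 nm excitation and 632 nm emission. Mixture: 20 nM Texas Red SRC2 peptide, 0.6 uM human TRb LBD, 1 uM T3, 5% DMSO; compound exposure 5 h at ambient temperature.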
TRb-SRC2 inh – qHTS for Inhibitors of the Interaction of Thyroid Hormone Receptor and Steroid Receptor Coregulator 2; Potency, µM (highest dose often 106 µM), without a hit: top-dose activity change, negative = inhibition, actives largely listed as inhibitors; TRbeta-SRC2 peptide binding, fluorescence polarization; receptor liganded with 1 µM T3; hit rate 0.065% among 280,000; AID 1469, 2008; Thyroid hormone receptor beta (Homo sapiens), P10828; active = well fitted inhibition curve with a large enough effect; inconclusive = small, poorly fitted or top-dose-only effect, or effect the other way;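 also: potency is read from the fitted curve at half-maximal effect; plate controls were bound peptide for no effect and peptide without receptor for full effect; nearly all actives have a fitted effect of over 50% in size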
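Decrease in fluorescence polarization of 20 nM Texas Red SRC2 coactivator peptide flagged inhibition of its binding to 0.6 uM TRb LBD; 1 uM T3 included, incubation 5 hr, ex 555/em 632 nm.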
Menin MLL FP TR – qHTS Assay for Inhibitors Targeting the Menin-MLL Interaction in MLL Related Leukemias: Competition With Texas Red Labeled MLL-derived Mutant Peptide. hit rate 0.23% among 270,000. Menin + Texas Red MLL mutant peptide, fluorescence polarization. Potency, µM (highest dose often 61.6 µM), for the others: at the top dose FP activity change, negative = inhibition, most hits filed as inhibitors; active = well fitted inhibition curve with a large enough effect in the polarisation, with a control signal flat, not every such curve was filed as active; inconclusive = small, poorly fitted or top-dose-only effect, or effect the other way, or a change in a side signal; inactive = no such curve, though single readings can be large or run the other way; the % refers to the polarisation; also: potency is read from the fitted curve at half-maximal effect; % of control where 0% means no effect
GoLoco inh red – qHTS Assay for Inhibitors of RGS12 GoLoco Motif Activity (Red Fluorophore) | hit rate 0.44% among 230,000 | AID 880, 2007 | Gai1:RGS12 GoLoco peptide FP, rhodamine, 10 min | Potency, µM (doses to about 61.6 µM), for inactives: at the top dose activity, negative = inhibition, usual class: inhibitors; active = well fitted inhibition curve with a large enough effect, not every such curve was filed as active; inactive = no such curve, though single readings can be large or run the other way; also: potency is read from the fitted curve at half-maximal effect; % is scaled to controls: 0 for no effect and ±100 for the full control effect; nearly all actives have a fitted effect of over 30% in size
Target sequence (P63096 whole entry, looked up): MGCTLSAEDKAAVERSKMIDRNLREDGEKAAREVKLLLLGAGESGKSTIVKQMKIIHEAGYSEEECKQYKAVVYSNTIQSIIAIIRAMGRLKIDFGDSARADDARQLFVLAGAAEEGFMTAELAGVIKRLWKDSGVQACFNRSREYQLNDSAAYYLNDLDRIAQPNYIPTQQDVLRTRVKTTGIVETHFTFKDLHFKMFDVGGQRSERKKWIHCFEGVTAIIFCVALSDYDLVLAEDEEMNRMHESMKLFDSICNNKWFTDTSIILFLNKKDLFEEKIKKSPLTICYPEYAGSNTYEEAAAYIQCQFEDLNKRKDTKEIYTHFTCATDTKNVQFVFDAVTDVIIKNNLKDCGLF
CXXC DNA block – qHTS Fluorescence Polarization Assay for Inhibitors of MLL CXXC domain - DNA interaction | Histone-lysine N-methyltransferase 2A (Homo sapiens), Q03164 | MLL-CXXC / FITC-HOXA9 DNA fluorescence polarization | Potency, µM (doses to about 115 µM), for the others: at the top dose activity change, negative = inhibition, most hits filed as inhibitors | hit rate 0.037% among 290,000; active = well fitted inhibition curve with a large enough effect in the polarisation, with a control signal flat, not every such curve was filed as active; inconclusive = small, poorly fitted or top-dose-only effect, or effect the other way, or a change in a side signal; inactive = no such curve, though single readings can be large or run the other way; the % refers to the polarisation; also: potency is read from the fitted curve at half-maximal effect
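Steps: dispense CXXC domain solution (7 uM) → pin compounds or unlabeled HOX-A9 DNA control → 5 min ambient → add FLSN-HOX-A9 solution (50 nM) → spin → 30 min ambient → fluorescence polarization. Tris pH 7.5/NaCl/DTT/BSA buffer.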
Menin MLL FP FL – qHTS Assay for Inhibitors Targeting the Menin-MLL Interaction in MLL Related Leukemias: Competition With Fluorescein Labeled MLL-derived Peptide; Fluorescence polarization, fluorescein-MLL peptide displacement from menin; FP activity change, % at 61.4 µM; 290,000 tested, under 10 active; active = well fitted curve in the direction sought with a large enough effect in the polarisation, not every such curve was filed as active; inconclusive = small, poorly fitted or top-dose-only effect, or effect the other way, or a change in a side signal; inactive = no such curve, though single readings can be large or run the other way; the % refers to the polarisation; also: % of control where 0% means no effect
* marks the source's active call; other numbers are inactive results; [ ] = remark or other dose. In the library only some 0.5% were active in any assay of this set; here they are far more common.

`CCc1cccc(CC)c1NC(=O)CSc1nc2ccc(N3C(=O)C4C(C3=O)[C@H]3C=C[C@@H]4C3)cc2s1` (some centres undefined) gave TexasRed fluor -1.8%, TRb-SRC2 inh 0.3%, Menin MLL FP TR 4.1%, GoLoco inh red 2µM*, CXXC DNA block inconclusive and Menin MLL FP FL 3.1.
`COc1ccc(C(=O)NCc2ccc3c(c2)cc(C)n3C)cc1OC` gave TexasRed fluor -1.6%, TRb-SRC2 inh 0.6%, Menin MLL FP TR inconclusive, GoLoco inh red -7.4%, CXXC DNA block 22.1% and Menin MLL FP FL inconclusive.
Cc1ccc2onc(CC(=O)N3CCN(c4cccc(Cl)c4)CC3)c2c1 was read as TexasRed fluor 25.1µM*[quencher] and TRb-SRC2 inh -26.9%.
For N#CC1=C(N)N(c2ccc(F)cc2)C2=C(C1c1ccc(O)cc1)S(=O)(=O)CC2 (centres undefined) the results were TexasRed fluor 44.7µM*[fluorescent], TRb-SRC2 inh inconclusive, Menin MLL FP TR inconclusive, GoLoco inh red 236.3%, CXXC DNA block 4.8% and Menin MLL FP FL inconclusive.
`O=C(Cn1cc2c(n1)CCCC2)NCc1cccs1` gave TexasRed fluor 1.5%, TRb-SRC2 inh -15.3%, Menin MLL FP TR -8.5%, GoLoco inh red 12.7%, CXXC DNA block -2.8% and Menin MLL FP FL 1.4.
`O=c1n(Cc2ccccc2)nc2n1-c1ccccc1OC2` gave TexasRed fluor 10µM*[quencher] and TRb-SRC2 inh -3.2%.
For c1ccc2c(c1)Cc1ccccc1-2 the results were TexasRed fluor -3.4%[201 µM] and TRb-SRC2 inh 0.4%[201 µM].
For Cc1cccc(N2CCN(S(=O)(=O)c3ccc(S(=O)(=O)N4CCCC4)cc3)CC2)c1C the results were TexasRed fluor 0.5%, TRb-SRC2 inh -2.4%, Menin MLL FP TR -5.4%, GoLoco inh red 1.9%, CXXC DNA block -4.6% and Menin MLL FP FL 1.8.
For CCN(CC)c1ccc(NC(=O)CCCCCN2C(=O)c3ccccc3C2=O)cc1 the results were TexasRed fluor -3.9%, TRb-SRC2 inh -0.2%, Menin MLL FP TR -7.4%, GoLoco inh red 22.4µM*, CXXC DNA block -6.2% and Menin MLL FP FL -1.3.
O=C1c2ccccc2-c2onc3ccc(N4CCCC4)c1c23 was read as TexasRed fluor 44.7µM*[fluorescent], TRb-SRC2 inh 39.8µM*, Menin MLL FP TR inconclusive, GoLoco inh red -199.9%, CXXC DNA block inconclusive and Menin MLL FP FL inconclusive.
CC1CN(C(=O)N2CCC(C(=O)NC3CCCCCC3)CC2)c2cc(Cl)ccc2O1 (centres undefined) was read as TexasRed fluor 0.7% and TRb-SRC2 inh -3.0%.
CCN(Cc1ccccc1)c1ccc(/C=N/NS(=O)(=O)c2cccc([N+](=O)[O-])c2)cc1 was read as TexasRed fluor 4.1%, TRb-SRC2 inh 0.3%, Menin MLL FP TR inconclusive, GoLoco inh red 21.1% and CXXC DNA block -1.9%.
`CCOC(=O)c1c(CSc2ccccc2)n(C)c2cc(Br)c(O)c(CN(C)C)c12` gave TexasRed fluor 1.3%, TRb-SRC2 inh 7.1%, GoLoco inh red 22.4µM*, CXXC DNA block 10.2% and Menin MLL FP FL 1.8.
Screening CCN(CC)CCNC(=O)C(=O)NCC(c1cccnc1)N1CCN(c2ccccc2)CC1 (centres undefined) returned TexasRed fluor 89.1µM*[quencher] and TRb-SRC2 inh -25.5%.
Screening COc1ccc2c(c1)Cc1sc(NC(=O)c3ccccc3C)nc1-2 returned TexasRed fluor 0.0028µM*[quencher] and TRb-SRC2 inh -12.1%.
O=C1[C@H]2[C@H]3C=C[C@@H](C4[C@H]3[C@@H]3C(=O)N(CN5CCSCC5)C(=O)[C@H]43)[C@H]2C(=O)N1CN1CCSCC1 (some centres undefined) was read as GoLoco inh red 7.7%[14.2 µM].
`COC(=O)c1ccc(NC(=O)C(C)Sc2nc(=O)cc(N)n2CCc2ccccc2)cc1` (centres undefined) gave TexasRed fluor 17.8µM*[quencher] and TRb-SRC2 inh -7.9%.
